Only some compounds are listed: those with a hit (about 3.9% of all), similar ones and a draw of the others.
NSD2 inh – NSD2 histone methyltransferase inhibitors, primary screen, biochemical, AlphaScreen, single concentration, set 2; Histone-lysine N-methyltransferase NSD2 (Homo sapiens), O96028; NSD2 peptide methylation, 120 min; 310,000 tested, 0.54% active; inhibition, % at 12.5 µM; AID 743445, 2014; in the data active means inhibition above about 50%
Target sequence (O96028 whole entry, looked up): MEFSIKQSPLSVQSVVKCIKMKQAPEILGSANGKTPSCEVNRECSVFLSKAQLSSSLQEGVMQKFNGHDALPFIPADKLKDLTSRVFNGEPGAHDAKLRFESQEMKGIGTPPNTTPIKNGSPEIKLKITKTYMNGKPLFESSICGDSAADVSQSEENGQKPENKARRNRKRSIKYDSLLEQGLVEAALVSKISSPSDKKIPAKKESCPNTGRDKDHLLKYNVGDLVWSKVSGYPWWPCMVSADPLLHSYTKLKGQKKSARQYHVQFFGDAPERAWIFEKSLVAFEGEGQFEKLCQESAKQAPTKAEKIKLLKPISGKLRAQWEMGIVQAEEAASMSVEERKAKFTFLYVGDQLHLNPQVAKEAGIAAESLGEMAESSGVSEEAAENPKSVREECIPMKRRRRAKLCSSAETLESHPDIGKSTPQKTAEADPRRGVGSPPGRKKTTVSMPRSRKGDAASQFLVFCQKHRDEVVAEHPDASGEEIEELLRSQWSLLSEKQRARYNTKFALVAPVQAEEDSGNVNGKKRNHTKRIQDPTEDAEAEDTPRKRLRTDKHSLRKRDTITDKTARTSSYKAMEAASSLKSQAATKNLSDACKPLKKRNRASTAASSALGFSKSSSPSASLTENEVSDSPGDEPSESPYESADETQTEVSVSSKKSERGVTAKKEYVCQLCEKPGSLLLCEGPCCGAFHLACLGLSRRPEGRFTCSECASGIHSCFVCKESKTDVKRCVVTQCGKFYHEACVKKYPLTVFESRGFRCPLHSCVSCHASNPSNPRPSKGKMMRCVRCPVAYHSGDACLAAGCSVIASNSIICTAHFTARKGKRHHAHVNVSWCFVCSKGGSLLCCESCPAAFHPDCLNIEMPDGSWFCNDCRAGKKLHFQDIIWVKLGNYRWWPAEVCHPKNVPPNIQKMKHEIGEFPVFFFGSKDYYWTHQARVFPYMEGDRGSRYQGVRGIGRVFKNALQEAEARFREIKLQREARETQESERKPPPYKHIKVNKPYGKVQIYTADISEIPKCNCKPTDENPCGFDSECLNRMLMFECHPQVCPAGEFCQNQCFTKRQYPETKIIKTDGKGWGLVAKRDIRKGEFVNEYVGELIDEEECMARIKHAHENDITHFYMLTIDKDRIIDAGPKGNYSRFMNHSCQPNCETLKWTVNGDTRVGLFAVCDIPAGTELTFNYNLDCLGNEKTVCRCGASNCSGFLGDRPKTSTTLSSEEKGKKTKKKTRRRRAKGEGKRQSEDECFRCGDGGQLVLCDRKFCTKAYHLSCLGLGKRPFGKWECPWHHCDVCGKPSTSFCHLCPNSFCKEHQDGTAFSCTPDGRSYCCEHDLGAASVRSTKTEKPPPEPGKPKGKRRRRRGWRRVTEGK
SUMO Mot1 rescue – yeast Mot1-301 growth rescue at high temperature, primary screen, SUMOylation pathway inhibitor project, S. cerevisiae, ATP luminescence, 38.5C. S. cerevisiae Mot1-301 growth rescue; percent above DMSO median, 100 means doubled. growth rescue, % at 18.8 µM. 320,000 tested, 1% active. AID 2716, 2010;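 active means every valid replicate shows activation above 250% relative to neutral control wells; inactive means the rest, any valid replicate at or below 250%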;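 further: OY570 slx delta 5 strain wells were the positive control but not used for scaling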
N-glyco inh – increase of ERlucT glycosylation luciferase signal, primary screen, N-linked glycosylation inhibitor project, D54 ERlucT cells, luminescence, set 2 | D54 ERlucT glycosylation luciferase reporter, 24 h; percent of 100 nM tunicamycin response | reporter increase, % at 12.5 µM | 360,000 tested, 0.23% active | AID 588692, 2011;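 active means mean luciferase reporter signal, scaled so untreated is 0 and the glycosylation-blocking control 100, at or above a set limit in every replicate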;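 further: luciferase carries N-glycosylation sites so blocking glycosylation raises the light; 0% = median of neutral control wells and 100% = median of 100 nM tunicamycin wells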
ALR inh – inhibitors of human ALR sulfhydryl oxidase, primary screen, biochemical, H2O2 detection, HRP-luminol luminescence, single point. purified ALR, DTT oxidation. 290,000 tested, 3.8% active. inhibition, % (concentration not given with the values);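 active means mean replicate inhibition above about 79%, with every replicate also reaching it, limit read from the data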
CASP6 VEID inh – human caspase-6 inhibitors, primary screen, biochemical, VEID-R110 fluorescence, single point, set 2 | P55212 | purified caspase-6, Z-VEID-R110 cleavage fluorescence | inhibition, % at 12.5 µM | 350,000 tested, 0.53% active | AID 686996, 2013;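 active means mean inhibition across replicates at least about 35%, with every replicate also reaching that limit, limit read from the data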;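 further: 0% = median of neutral control wells and 100% = no fluorescence left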
CDK5 p35 inh – inhibitors of human CDK5/p35 kinase, primary screen, biochemical, single concentration | Recombinant CDK5/p35, ADP-Glo luminescence, 60 min | inhibition, % at 10 µM | 330,000 tested, 0.01% active;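 active means highest replicate inhibition of at least 50% and at least 75% of replicates reaching 50%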;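 further: plate controls were DMSO neutral control for no effect and GW8510 at 10 µM for full effect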
Active calls of the source: *; nt = no result shown.

SMILES | NSD2 inh | SUMO Mot1 rescue | N-glyco inh | ALR inh | CASP6 VEID inh | CDK5 p35 inh
CN(C)c1ccc2c(c1)[C@@H]1C[C@@H](CC(=O)N3CCOCC3)O[C@@H](CO)[C@@H]1O2 | nt | nt | nt | nt | 55* | nt
COc1ccccc1NC(NC(=O)c1cccnc1)C(Cl)(Cl)Cl (centres undefined) | 1 | nt | 2 | 88* | 0 | -1
CC(C)(C)[S@@](=O)N1Cc2cc(C(=O)NC3CCCCC3)nc(-c3cccc(Br)c3)c2[C@H]1CCO | nt | nt | nt | nt | -6 | nt
CO[C@H]1CN(C)C(=O)c2ccc(NS(C)(=O)=O)cc2OC[C@@H](C)N(CCC(F)(F)F)C[C@@H]1C | nt | nt | nt | nt | 1 | nt
C[C@@H]1CN([C@H](C)CO)C(=O)c2cccc(NC(=O)c3ccncc3)c2O[C@@H]1CN(C)C(=O)NC1CCCCC1 | nt | nt | nt | nt | 0 | nt
COc1ccc(-c2nc(CS(=O)CC(=O)NC3CCCCC3C)c(C)o2)cc1 (centres undefined) | 14 | 17 | 0 | 99* | 2 | -2
COc1ccc(NC(=O)N(C)C[C@@H]2Oc3ncc(-c4ccc(F)cc4)cc3C(=O)N([C@H](C)CO)C[C@@H]2C)cc1 | nt | nt | nt | nt | -1 | nt
C[C@@H]1CN([C@@H](C)CO)C(=O)Cc2cc(NC(=O)Cn3cnnn3)ccc2O[C@H]1CN(C)CC1CCCCC1 | nt | nt | nt | nt | 0 | nt
Oc1cc(Nc2ccncc2)cc2cccnc12 | nt | 53 | -8 | -8 | -14 | 1
Oc1ccc(CCc2n[nH]c(=S)n2-c2ccc(F)cc2)cc1 | -2 | 7 | 1 | 81* | -1 | 1
Cc1ccc(CCNC(=O)CS(=O)Cc2nc(-c3cccc(C)c3)oc2C)cc1 (centres undefined) | nt | 73 | -2 | 99* | 3 | 0
CCOc1ccc(NC(=S)N(CCN2CCOCC2)Cc2ccc3c(c2)CCCN3CC)cc1 | 21 | 25 | -4 | nt | -5 | 0
COc1ccccc1CNC(=O)C[C@@H]1C[C@@H]2c3cc(NC(=O)c4ccc5c(c4)OCO5)ccc3O[C@@H]2[C@H](CO)O1 | nt | nt | nt | nt | 0 | nt
CC1=CC(C)(C)Nc2ccc(OC(=O)CN3C(=O)CCC3=O)cc21 | 3 | -14 | 1 | 99* | nt | 0
Cc1cc(C)n2nc(SCC(=O)Nc3ccc(O)cc3)nc2n1 | -2 | 3 | 1 | 99* | -1 | -1
COCC(=O)Nc1ccc2c(c1)OC[C@H](C)NC[C@H](C)[C@@H](OC)CN(C)C2=O | nt | nt | nt | nt | -1 | nt
CCCCCCCc1c(C#N)c(N)[nH]c(=S)c1C#N | 4 | -16 | nt | 96* | 2 | nt
Cc1cc(SCC(=O)Nc2ccc(O)cc2)n2ncc(-c3ccccc3)c2n1 | nt | -6 | 0 | -8 | -2 | -1
CN(C(=S)Nc1ccc(SC(F)F)cc1)c1ccc(O)cc1 | -2 | -1 | 2 | 81* | 12 | 0
N#CCC(=O)Nc1nc(-c2ccc3c(c2)OCCO3)cs1 | -1 | -6 | 2 | 100* | 2 | -1
O=C(O)c1ccccc1NC(=O)c1cc(-c2ccccc2)nc2ccccc12 | nt | -4 | -2 | 98* | -1 | 4
CN(C)c1ccc(NC(=O)CSc2nnc(C3CCCCC3)n2N)cc1 | 9 | -20 | 2 | 99* | -2 | 1
Fc1cnc(N2CCOCC2)nc1N1CCOCC1 | -2 | -2 | 2 | -16 | -1 | 1
COC(=O)CCS(=O)(=O)c1nc(-c2ccccc2)cc(C(F)(F)F)n1 | -1 | -5 | -14 | 98* | nt | 1
Cc1ccc(S(=O)(=O)N(C)C[C@@H]2Oc3ccc(NS(=O)(=O)c4ccccc4)cc3C(=O)N([C@H](C)CO)C[C@@H]2C)cc1 | nt | nt | nt | nt | -3 | nt
SMILES | NSD2 inh | SUMO Mot1 rescue | N-glyco inh | ALR inh | CASP6 VEID inh | CDK5 p35 inh
N#C/C(=C\c1ccc(O)c(O)c1)C(=O)N1CCc2ccccc21 | nt | -6 | -3 | 99* | nt | 0
O=C(Nc1ccccc1F)N[C@H]1CC[C@@H](CCNC(=O)C2CCCCC2)O[C@H]1CO | nt | nt | nt | nt | -3 | nt
COc1ccc(Cl)cc1NC(=O)CN1CCN(S(=O)(=O)N2CCOCC2)CC1 | 5 | 291* | -2 | -3 | 0 | -1
CN1c2ccc(-c3cccc(C#N)c3)cc2[C@@H]2[C@@H](CCN2C(=O)C2CCCCC2)[C@@H]1CO | nt | nt | nt | nt | 1 | nt
O=C(C[C@H]1CC[C@@H](NS(=O)(=O)c2ccccc2)[C@H](CO)O1)NCc1ccccc1F | nt | nt | nt | nt | 1 | nt
COc1ccccc1N1CCN(CCN(C(=O)c2ccc(F)cc2)c2ccccn2)CC1 | nt | -3 | -2 | 94* | 5 | -1
CCOC(=O)c1ccc(CC(=O)c2oc3cc(O)ccc3c2C)o1 | 2 | 21 | 0 | 90* | 5 | 1
CCN(CC)c1ccc(C2C(C(=O)OCCOC)=C(C)NC3=C2C(=O)CCC3)cc1 (centres undefined) | 5 | 7 | 0 | 99* | -2 | 0
CC1CCc2c(sc(/N=C/N(C)C)c2C#N)C1 (centres undefined) | 5 | 2 | 1 | 1 | 2 | 2
COc1ccc(NC(=O)/C(C#N)=C/c2ccc(Br)o2)cc1 | -4 | 9 | 2 | -9 | nt | 0
Clc1ccc2nc(N3CCCCC3)[nH]c2c1 | -1 | -6 | -8 | 98* | nt | -2
O=[N+]([O-])c1cccc(N/N=C/c2cccc(O)c2O)c1 | 14 | -8 | -6 | 100* | 9 | 1
Cc1ccccc1-c1cnc2c(c1)C(=O)N([C@H](C)CO)C[C@H](C)[C@@H](CN(C)Cc1cncnc1)O2 | nt | nt | nt | nt | 6 | nt
O=C(COC(=O)c1ccc([N+](=O)[O-])s1)NNC(=O)c1ccccc1 | nt | 7 | -1 | -87 | nt | 0
O=C(Nc1ccc2c(c1)OCO2)N[C@@H]1CC[C@H](CCNC(=O)C2CCCCC2)O[C@H]1CO | nt | nt | nt | nt | -1 | nt
COc1cccc(CNC(=O)COC(=O)c2ccc(-c3ccc(O)cc3)cc2)c1 | -1 | nt | 28* | nt | 0 | nt
C[C@H](CO)N1C[C@H](C)[C@@H](CN(C)S(=O)(=O)c2cn(C)cn2)Oc2ccc(NC(=O)Nc3ccc(C(F)(F)F)cc3)cc2C1=O | nt | nt | nt | nt | -1 | nt
C[C@@H]1CN([C@H](C)CO)C(=O)c2c(c3ccccc3n2C)-c2ccccc2CO[C@@H]1CN(C)Cc1cccc(O)c1 | nt | nt | nt | nt | 1 | nt
COc1ccc(NC(=O)Nc2ccc3c(c2)C(=O)N([C@@H](C)CO)C[C@H](C)[C@@H](CN(C)Cc2ccc(-c4ccccc4)cc2)O3)cc1 | nt | nt | nt | nt | 1 | nt
CC[C@]12CCCN3CCc4c(n(c5ccccc45)C(=O)C1)[C@@H]32 | nt | -21 | 10 | 0 | 3 | -2
